From PubChem BioAssay (NCATS) come the findings set out here.

Inconclusive results are not listed. Active and inactive are the calls of the source. Unless noted, the call rests on the fitted dose curve; in most records, active means well fitted curve in the direction sought with a large enough effect; inconclusive means small, poorly fitted or top-dose-only effect, or another doubt; inactive means no such curve, though single readings can be large; an effect the other way counts as inactive or inconclusive.

Assay [1] can be described thus: Quantitative High-Throughput drug screen in 47 multiple myeloma cell lines against the NCATS MIPE library collection: KMS28BM_JCRB cell viability assay (AID 1919874). Further: nearly all actives have a fitted effect of over 35% in size. Further: potency means the concentration at half of the fitted maximal effect. The method, boiled down: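 qHTS format: cells plated (500/well), pin-dosed with MIPE 4.0 compounds, kept 48 h at 37 °C. Readout was CellTiter-Glo luminescence, median RLU.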
Assay [2] in a line: qHTS for identification of novel therapeutic agents for treatment of microphthalmiaassociated transcription factor (MiT) renal cell carcinoma (RCC) (AID 1963991; calls by dose curve; further: potency means the concentration at half of the fitted maximal effect;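 on z-score: curves scaled with 100% = DMSO viability and 0% = empty wells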). The settings on record: CellTiter-Glo, 48 h; for z-score: stronger effect = lower value; for Potency: active = Z-AUC below -0.8 in all three lines. A digest of the protocol: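 UOK109/UOK124/UOK145 (TFE3 fusions, three partners); 500 cells/well; MIPE v4.0, 1912 cpds, 11 conc.; 48 h, 37 C; CellTiter-Glo, 15 min RT; lum. Norm.: DMSO 100%, empty 0%.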
A general note: In qHTS, concentration-response curves come from the screen itself.

The nature of assay [3]: qHTS drug screen for cell cycle checkpoint inhibitors in PARPi-resistant BRCA-mutant ovarian cancer cell lines. (AID 1963452; calls by dose curve). The settings on record: PEO1/OlaR viability, CellTiter-Glo luminescence, 96 h, stronger effect = lower value. A digest of the protocol: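 PEO1, PEO4 and PEO1/OlaR ovarian cancer cells, 600 per well, exposed 96 h at 37C to a dilution series. Viability read by CellTiter-Glo luminescence, normalized to DMSO and empty wells; activity summarized as Z-AUC.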

Assay [4] addresses Cytochrome P450 2D6 (Homo sapiens) (UniProt P10635). The experiment in a line: qHTS for inhibitors of CYP2D6 against the NCATS DSHEA and TCM libraries (AID 1919972). Further: on the % scale 0 is the no-effect control and ±100 the full control effect. The method, boiled down:
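CYP2D6 enzyme with pro-luciferin substrate in manufacturer buffer (typically 100 mM KPO4), preincubated 15 min RT with substances (most at 19.5 nM upward); NADPH regeneration system (1x) started 30–45 min RT reaction; P450-Glo luminescence read after 30 min; quinidine as intraplate control.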

Assay [5] can be described thus: KB-3-1 P-gp reporter qHTS against the NCATS DSHEA and TCM libraries (AID 1919975). Further: 0% is about no effect. A digest of the protocol:
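72 h exposure of KB-3-1 cells (DMEM, 10% FBS) to DSHEA/TCM samples, concentration-response; cell viability measured as CellTiter-Glo luminescence after 30 min at room temperature.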

Assay [6] deals with Cytochrome P450 1A2 (Homo sapiens) (UniProt P05177). In words: qHTS for inhibitors of CYPIA2 against the NCATS DSHEA and TCM libraries (AID 1919976). Further: potency means the concentration at half of the fitted maximal effect. The method, boiled down:
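Enzyme and pro-luciferin substrate, or substrate alone as no-enzyme background, are pre-incubated with test samples for 15 min at room temperature. NADPH regeneration system (1x final) initiates a 30-45 min dark reaction; luciferase detection reagent follows before luminescence reading.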

A short description of assay [7]: qHTS Counterscreen for compound interference against the NCATS DSHEA and TCM libraries (AID 1919978). Further: % of control where 0% means no effect. To be noted: firefly luciferase detection reagent interference, luminescence. A digest of the protocol: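 Read-out is luminescence after 30 min at RT with luciferin detection reagent. Before that, compounds (19.5 nM to 39.8 uM final) sat 15 min at RT with 1 uM D-luciferin or 100 mM potassium phosphate buffer. PTC124 served as intraplate control.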

Assay [8] can be described thus: Dual reporter qHTS for agonist of Pregnane X Receptor (hPXR) against the NCATS DSHEA and TCM libraries: Fluorescence readout (AID 1920058). Further: 0% is about no effect. The method, boiled down:
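Cells were plated at 2000 per well and allowed to attach for 5 h. Test substances were pinned in and incubated roughly 24 h. CellTiter-Fluor was then added and fluorescence measured after 1 h.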

The target of assay [9] is Nuclear receptor subfamily 1 group I member 2 (Homo sapiens) (UniProt O75469). The experiment in a line: Dual reporter qHTS for agonist of Pregnane X Receptor (hPXR) against the NCATS DSHEA and TCM libraries: Luminescence readout (AID 1920059). Further: 0% is about no effect. A digest of the protocol: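 hPXR-LucHepG2 cells in phenol red-free DMEM with 5% charcoal-stripped FBS, 2000 cells/well, attached 5 h, then exposed 24 h at 37C to compounds; rifampicin as positive agonist control (2.8 nM–92 uM). Luciferase luminescence read.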
Chain of Nuclear receptor subfamily 1 group I member 2 (Homo sapiens) (O75469 whole entry, looked up): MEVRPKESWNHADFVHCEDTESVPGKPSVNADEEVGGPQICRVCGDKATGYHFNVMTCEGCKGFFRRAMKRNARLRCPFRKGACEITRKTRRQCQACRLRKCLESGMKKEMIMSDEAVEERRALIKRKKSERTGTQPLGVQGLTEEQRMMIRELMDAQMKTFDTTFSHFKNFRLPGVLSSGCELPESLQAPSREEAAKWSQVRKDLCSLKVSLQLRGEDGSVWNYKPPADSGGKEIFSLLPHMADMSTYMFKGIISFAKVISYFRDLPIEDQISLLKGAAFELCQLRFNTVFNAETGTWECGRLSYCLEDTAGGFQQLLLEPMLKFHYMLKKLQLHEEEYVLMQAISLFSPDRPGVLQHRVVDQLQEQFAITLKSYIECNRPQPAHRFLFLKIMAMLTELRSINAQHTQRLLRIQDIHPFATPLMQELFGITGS

The target is the same in assay [10]. The experiment in a line: Dual reporter qHTS for antagonist of Pregnane X Receptor (hPXR) against the NCATS DSHEA and TCM libraries: Luminescence Readout (AID 1920060).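 Further: HepG2 cells carrying hPXR luciferase reporter stimulated with rifampicin at 2 µM; 0% is about no effect.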 A digest of the protocol:
(§1)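 HepG2 hPXR-Luc, 2000 cells/well, charcoal-stripped FBS medium; 5 h attach; RIF 2 uM final; 24 h 37C/5% CO2; CellTiter-Fluor 1 h, fluor 405/540; ONE-Glo 30 min RT, lum.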

The nature of assay [11]: Dual reporter qHTS for antagonist of Pregnane X Receptor (hPXR) against the NCATS DSHEA and TCM libraries: Fluorescence Readout (AID 1920061). Further: 0% is about no effect. The method, boiled down: as §1
The mark [12] stands for this setting: TFE3-RCC UOK109 viability, measured here: UOK109 Z-AUC.
Setting [13] is: TFE3-RCC viability, measured here: UOK124 Z-AUC.
Where [14] appears, read: TFE3-RCC viability, measured here: UOK145 Z-AUC.
Setting [15] is: measured here: PEO1 parental Z-AUC.

Chain of Cytochrome P450 1A2 (Homo sapiens) (P05177 whole entry, looked up): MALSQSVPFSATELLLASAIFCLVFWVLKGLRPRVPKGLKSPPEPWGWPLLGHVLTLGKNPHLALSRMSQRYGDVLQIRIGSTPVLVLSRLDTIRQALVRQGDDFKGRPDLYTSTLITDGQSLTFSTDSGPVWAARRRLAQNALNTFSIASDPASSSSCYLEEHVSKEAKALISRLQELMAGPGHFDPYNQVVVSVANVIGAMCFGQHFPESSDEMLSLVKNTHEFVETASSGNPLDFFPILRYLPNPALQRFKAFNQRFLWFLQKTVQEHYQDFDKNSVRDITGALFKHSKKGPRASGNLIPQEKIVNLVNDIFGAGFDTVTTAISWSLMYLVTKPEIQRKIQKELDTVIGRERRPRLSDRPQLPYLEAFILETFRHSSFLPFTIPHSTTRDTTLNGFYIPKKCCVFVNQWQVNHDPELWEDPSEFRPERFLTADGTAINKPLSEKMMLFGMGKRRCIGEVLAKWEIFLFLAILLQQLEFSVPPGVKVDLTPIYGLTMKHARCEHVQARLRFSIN
Chain of Cytochrome P450 2D6 (Homo sapiens) (P10635 whole entry, looked up): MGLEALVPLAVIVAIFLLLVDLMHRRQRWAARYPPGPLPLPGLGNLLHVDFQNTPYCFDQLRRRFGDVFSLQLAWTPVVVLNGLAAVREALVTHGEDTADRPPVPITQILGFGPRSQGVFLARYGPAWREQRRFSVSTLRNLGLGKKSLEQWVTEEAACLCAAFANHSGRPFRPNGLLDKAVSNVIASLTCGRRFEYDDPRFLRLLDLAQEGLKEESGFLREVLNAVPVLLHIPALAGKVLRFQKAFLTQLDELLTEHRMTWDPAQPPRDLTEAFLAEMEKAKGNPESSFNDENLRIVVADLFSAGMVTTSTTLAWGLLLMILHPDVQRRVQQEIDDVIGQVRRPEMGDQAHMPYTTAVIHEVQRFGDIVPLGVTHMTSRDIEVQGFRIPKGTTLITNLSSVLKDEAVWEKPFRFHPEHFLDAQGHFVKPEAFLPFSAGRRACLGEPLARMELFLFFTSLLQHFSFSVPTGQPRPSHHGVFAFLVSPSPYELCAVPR

For the compound `CC[C@H]1OC(=O)[C@H](C)[C@@H](O[C@H]2C[C@@](C)(OC)[C@@H](O)[C@H](C)O2)[C@H](C)[C@@H](O[C@@H]2O[C@@H](C)C[C@H](N(C)C)[C@@H]2O)[C@](C)(O)C[C@@H](C)C(=O)[C@H](C)[C@@H](O)[C@]1(C)O`, the Potency entry in [1] was “inactive”. The figures for the z-score in assay [2] (setting [12]), in assay [2] (setting [13]) and in assay [2] (setting [14]) were 0.677, 0.444 and 0.443, respectively.

For `C=CC(=O)Nc1cccc(Nc2nc(NC3CCC(N(C)C)CC3)nc3c2ncn3C(C)C)c1` (centres undefined), the figures for the Potency in [1] and in [2] (TFE3-RCC UOK109 viability) were 209 nM (active) and 46.9 nM (active), respectively. Also, the z-score was -3.03 in assay [2] (setting [12]), -0.935 in assay [2] (setting [13]) and -1.36 in assay [2] (setting [14]).

In the case of `CN[C@@H]1C[C@H]2O[C@@](C)([C@H]1OC)n1c3ccccc3c3c4c(c5c6ccccc6n2c5c31)C(=O)N[C@H]4O`, the Potency in assay [1] was 469 nM (active); in assay [2] (TFE3-RCC UOK109 viability) it was 1480 nM (active). Besides, the figures for the z-score in [2] (setting [12]), in assay [2] (setting [13]) and in assay [2] (setting [14]) were -1.4, -2.32 and -1.88, respectively.

Consider `CN(N=O)C(=O)N[C@H]1C(O)OC(CO)[C@@H](O)[C@H]1O` (some centres undefined), for which, in [1], the Potency entry is “inactive”. For the same compound, the z-score in assay [2] (setting [12]) was 0.19; in assay [2] (setting [13]), 0.37; in assay [2] (setting [14]), -0.505.

For `CC(=O)C1=C(O)C=C2Oc3c(C(C)=O)c(O)c(C)c(O)c3C2(C)C1=O` (centres undefined), in [1], the Potency result is “inactive”. The z-score in [2] (setting [12]) was 0.861; in assay [2] (setting [13]) it was 0.834; in assay [2] (setting [14]), -0.166.

Turning to `CC(=O)[C@]1(O)Cc2c(O)c3c(c(O)c2[C@@H](O[C@H]2C[C@H](N)[C@@H](O)[C@H](C)O2)C1)C(=O)c1ccccc1C3=O`, the figures for the Potency in assay [1] and in [2] (TFE3-RCC UOK109 viability) were 148 nM (active) and 332 nM (active), respectively. Besides, the z-score in [2] (setting [12]) is -1.95; in assay [2] (setting [13]), -1.91; in [2] (setting [14]), -1.45.

Turning to `c1ccc2c(Oc3nc(Nc4ccc(N5CCOCC5)cc4)c4ncn(C5CCCCC5)c4n3)cccc2c1`, the Z-AUC was 1.71 (inactive) in [3], 1.4 in assay [3] (setting [15]) and 1.58 in assay [3] (measured here: PEO4 Z-AUC).

In the case of `CCc1nc(-c2cccc(C)c2)c(-c2ccnc(NC(=O)c3ccccc3)c2)s1`, the Z-AUC was -0.209 (inactive) in assay [3], 0.57 in assay [3] (setting [15]) and 0.812 in assay [3] (measured here: PEO4 Z-AUC).

For `NC(=O)c1ncn([C@@H]2O[C@H](CO)[C@@H](O)[C@@H]2O)c1N`, the Potency result in assay [1] is “inactive”. Further, the z-score in [2] (setting [12]) was 0.684; in assay [2] (setting [13]) it was 0.695; in assay [2] (setting [14]), 0.605.

For the compound `C[N+]1(C)[C@@H]2C[C@@H](OC(=O)C(O)(c3cccs3)c3cccs3)C[C@H]1[C@@H]1O[C@@H]12`, the Potency result in assay [1] was “inactive”. Also, the z-score stood at 0.526 in [2] (setting [12]), 0.59 in assay [2] (setting [13]) and 0.677 in assay [2] (setting [14]).

With `COc1ccc(C(C)=O)c(O)c1`, the call in assay [4], in assay [5], in assay [8], in assay [9], in [10] and in assay [11] was inactive. Moreover, the Potency in assay [6] was 15800 nM (active). The max response in assay [7] was 3.21% (inactive).

Turning to `COc1cccc2c1C(=O)c1c(O)c3c(c(O)c1C2=O)C[C@@](O)(C(C)=O)C[C@H]3O[C@H]1C[C@H](N)[C@H](O)[C@H](C)O1`, the Potency in assay [1] was 29.6 nM (active); in assay [2] (TFE3-RCC UOK109 viability), 296 nM (active). For the same compound, the results for the z-score in assay [2] (setting [12]), in assay [2] (setting [13]) and in assay [2] (setting [14]) were -1.65, -2.33 and -1.35, respectively.
